High-throughput results (PubChem BioAssay)
The list is not random: actives were taken first. Their share in the collection is about 1.8%.
VLA-4 inh – inhibition in a human VLA-4 binding assay | P13612 | VLA-4 expressing cells, ligand binding flow cytometry | inhibition, % (about 7 µM as worked out from the volumes in the protocol) | 330,000 tested, 0.2% active
GRK2 aptamer HTS – blocks RNA aptamer binding to human GRK2; P25098; bead flow cytometry, FAM-aptamer displacement from GRK2; inhibition of aptamer binding, % at 10 µM; 330,000 tested, 0.59% active;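 active = inhibition of aptamer binding above 40%, roughly 3 SD of noise, on plates passing a quality check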;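 note: median bead fluorescence of bound FAM aptamer so fluorescent compounds give negative values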
Target sequence (P25098 whole entry, looked up): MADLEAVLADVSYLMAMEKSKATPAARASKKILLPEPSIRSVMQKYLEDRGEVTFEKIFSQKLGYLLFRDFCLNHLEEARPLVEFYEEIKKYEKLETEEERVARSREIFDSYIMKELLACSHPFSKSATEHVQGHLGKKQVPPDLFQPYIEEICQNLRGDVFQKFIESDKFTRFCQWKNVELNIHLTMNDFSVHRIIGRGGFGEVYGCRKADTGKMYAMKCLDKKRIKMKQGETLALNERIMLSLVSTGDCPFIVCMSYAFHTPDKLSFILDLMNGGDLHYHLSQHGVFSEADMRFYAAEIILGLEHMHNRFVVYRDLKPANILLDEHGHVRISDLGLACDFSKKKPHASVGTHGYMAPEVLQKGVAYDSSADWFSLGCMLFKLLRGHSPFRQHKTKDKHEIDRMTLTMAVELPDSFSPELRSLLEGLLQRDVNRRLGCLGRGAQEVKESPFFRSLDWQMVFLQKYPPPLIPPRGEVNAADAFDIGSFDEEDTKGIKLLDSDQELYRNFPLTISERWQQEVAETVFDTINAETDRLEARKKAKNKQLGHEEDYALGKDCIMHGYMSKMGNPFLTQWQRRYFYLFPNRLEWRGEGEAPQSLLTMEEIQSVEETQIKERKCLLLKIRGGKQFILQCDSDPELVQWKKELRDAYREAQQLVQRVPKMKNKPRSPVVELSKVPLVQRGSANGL
LANA-H2A inh – blocks KSHV LANA binding to histone H2A/H2B. AID 2629. Q9QR71. 320,000 tested, 0.6% active. cell-free LANA-H2A/H2B peptide, fluorescence polarization. inhibition, % (concentration not given with the values); in the data active = inhibition mostly above about 10%, no sharp cut-off; inactive = mostly below about 6.7%
PKD1 kinase inh – blocks activity of human protein kinase D1; PKD1 kinase fluorescence polarization assay; 200,000 tested, 0.056% active; Q15139; inhibition, % (concentration not given with the values)
HDAC3 inhib – human HDAC3 inhibition | recombinant HDAC3, fluorogenic peptide/trypsin coupled, fluorescence | 320,000 tested, 0.15% active | O15379 | inhibition, % at 8.3 µM | AID 2718; in the data active = inhibition above about 26%, passing the limit was not always enough; inconclusive = no clear call, values can overlap the other calls
DSG3 Ab inh – human desmoglein-3 autoantibody binding inhibition; DSG3-coupled beads, scFv-anti-DSG3-GFP binding, flow cytometry; stronger effect = lower value; 310,000 tested, 0.48% active; binding (percent of control), % at 10 µM; AID 588358; P32926;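 active = binding more than 3 SD below its plate's average and above zero; inconclusive = below that plate limit but binding exactly zero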;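 note: hits lower antibody fragment binding to DSG3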
GRK2 inh confirm – human GRK2 inhibition confirmation, cherry pick 1. bead-bound GRK2, FAM-aptamer displacement, flow cytometry. aptamer displacement, % at 10 µM. 2,000 tested, 4% active. shares compounds with GRK2 aptamer HTS. AID 504451;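 active = aptamer displacement above 40%, near three times the noise of non-fluorescent compounds, on plates passing quality checks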;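 note: negative values mostly reflect intrinsic compound fluorescence rather than true enhancement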
Aptamer quench SP – aptamer fluorescence quenching in GRK2 counter-screen; shares compounds with GRK2 aptamer HTS; Carboxyfluorescein RNA aptamer on beads, flow cytometry quenching; stronger effect = lower value; fluorescence response (% of DMSO), % at 10 µM; 2,000 tested, under 10 active; AID 504580;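 active = compounds that quench the bead-bound fluorescent RNA probe, cutting fluorescence to under half of the solvent control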;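 note: counterscreen run without GRK2 so only probe quenching by compound is measured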
GRK2 confirm 2 – confirmation of human GRK2 inhibitors binding RNA aptamer site. bead-bound GRK2, FAM-aptamer displacement, flow cytometry. AID 504782. 360 tested, under 10 active. shares compounds with GRK2 aptamer HTS. inhibition of aptamer binding, % at 10 µM;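 active = inhibition of aptamer binding above 40%, about triple the noise seen with nonglowing compounds, on plates passing quality control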;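 note: negative values mostly come from compounds that fluoresce themselves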
FAM quench CP2 – aptamer fluorescence quenching in GRK2 counter-screen; AID 588494; fluorescence response vs DMSO, % at 10 µM; carboxyfluorescein RNA aptamer beads, flow cytometry quenching; stronger effect = lower value; shares compounds with GRK2 aptamer HTS; 360 tested, under 10 active;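 active = response vs DMSO under 50%, meaning signal dropped by over half, treated as fluorescence quencher; inconclusive = no clear call, values can overlap the other calls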;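 note: labelled aptamer on streptavidin beads without GRK2 as a quench counter-screen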
Numbers stand for hits; – = inactive; ? = inconclusive; · = no result given; + = active, no number. Cut-off read from the data, not from the text of the source, unless noted: active = inhibition above about 50%; inactive = the rest.

SMILES	VLA-4 inh	GRK2 aptamer HTS	LANA-H2A inh	PKD1 kinase inh	HDAC3 inhib	DSG3 Ab inh	GRK2 inh confirm	Aptamer quench SP	others
O=C(CSc1nc2ccc([N+](=O)[O-])cc2s1)NCC1CCCO1 (stereo unspecified)	–	90.0	–	·	–	·	–	–
Cc1ccccc1-n1ccnc1SCC(=O)NC1CCCC1	–	49	–	·	–	–	–	–
CCC(=O)Nc1cccc(C2=NOC3(C2)C[C@H](C(N)=O)N(C(=O)CC#N)C3)c1 (stereo partly specified)	–	–	–	·	–	–	·	·	GRK2 confirm 2=–;FAM quench CP2=–
COCCNC(=O)c1c[nH]c2ccc(S(=O)(=O)Nc3ccccc3F)cc2c1=O	–	70.0	–	·	–	–	–	–
CC(=O)Nc1cccc(NC(=O)/C=C/c2ccc(S(=O)(=O)N3CCOCC3)cc2)c1	–	–	–	·	–	–	·	·
CC1Sc2ccc(S(=O)(=O)CCC(=O)NC(C)c3ccccc3)cc2NC1=O (stereo unspecified)	–	–	–	·	–	–	·	·	GRK2 confirm 2=–;FAM quench CP2=–
Cc1cccc(C(=O)N2CCN(c3ccccn3)CC2)c1	–	75	–	–	–	–	–	–
CCN(CC)CCN(CC)Cc1ccccc1Br	–	99	–	–	–	–	–	–
CC1CCN(S(=O)(=O)c2ccc(NC(=O)C3CCCCC3C(=O)O)cc2)CC1 (stereo unspecified)	·	·	·	·	·	–	·	·
CC1CCCC(NC(=O)COC(=O)/C=C/c2ccc(F)cc2)C1C (stereo unspecified)	–	–	–	·	–	–	·	·
CCN(CC(=O)NCc1cccs1)C(=O)c1cccc(S(=O)(=O)NC)c1	–	48	–	·	–	–	–	–
CC(NC(=O)c1ccc(C(=O)c2ccccc2)cc1)c1ccc(S(N)(=O)=O)cc1 (stereo unspecified)	·	·	·	·	·	–	·	·
Cc1ccc(N(CC(=O)NC(C)C)C(=O)CCC(=O)Nc2ccccn2)c(C)c1	·	·	·	·	·	–	·	·
COc1ccc(CC(=O)N(Cc2ccccc2)c2cccc(C)c2)cc1OC	–	100.0	–	·	–	·	·	·	GRK2 confirm 2=–;FAM quench CP2=–
CN(C)C(CNC(=O)c1ccc(NC(=O)c2cccs2)cc1)c1ccccc1 (stereo unspecified)	–	–	–	·	–	–	·	·
CCOc1ccccc1N(C)C(=O)CCS(=O)(=O)c1ccc2c(c1)NC(=O)C(C)S2 (stereo unspecified)	–	–	–	·	–	–	·	·	GRK2 confirm 2=–;FAM quench CP2=–
CCC(C)NC(=O)CNC(=O)c1nn(-c2ccc(OC)c(Cl)c2)c(=O)c2ccccc12 (stereo unspecified)	–	–	–	·	–	–	–	–
COc1ccc(Nc2cc(C)nc3nc(C)nn23)c(OC)c1	–	–	–	–	–	–	·	·
O=C(CCN1C(=O)[C@@H]2Cc3ccccc3CN2C1=O)N[C@@H](Cc1ccccc1)C(=O)O	–	–	–	·	–	–	·	·
COc1cc(C(C(=O)NCC2CCCO2)N(C(=O)Cn2nnc3ccccc32)c2ccc(C(C)=O)cc2)ccc1O (stereo unspecified)	–	–	–	·	–	·	·	·
COc1ccc(N(CC(=O)NCc2ccco2)C(=O)CNS(=O)(=O)c2ccc(Cl)cc2)cc1	–	–	–	·	–	–	·	·
COc1cc(C2C(=O)N(C3CCCC3)CC(=O)N2Cc2ccco2)ccc1OC(C)C (stereo unspecified)	–	58.0	–	–	–	–	–	–
COc1ccc(-c2c(NC(=O)CC(C)C)n(C)c3ccccc3c2=O)cc1OC	–	87	–	·	–	–	–	–
CCOc1ccccc1C1C(C#N)=C(N)Oc2cc(N)ccc21 (stereo unspecified)	–	97.0	–	–	–	–	–	–
CC1(C(=O)N2CC3(CC(c4cccc(NC(=O)CC(c5ccccc5)c5ccccc5)c4)=NO3)C[C@@H]2C(N)=O)CC1 (stereo partly specified)	–	–	–	·	–	–	·	·	GRK2 confirm 2=–;FAM quench CP2=–
SMILES	VLA-4 inh	GRK2 aptamer HTS	LANA-H2A inh	PKD1 kinase inh	HDAC3 inhib	DSG3 Ab inh	GRK2 inh confirm	Aptamer quench SP	others
O=C(CNC(=O)c1ccc(Cl)cc1Cl)OCC(=O)N1CCCC1	–	56.0	–	·	–	·	–	–
Cc1cccc2c1cnn2C(=O)CCC(=O)N1CC(C)CC(C)C1 (stereo unspecified)	–	–	–	·	–	–	·	·
CN1CCc2nc3sc(C(=O)C45CC6CC(CC(C6)C4)C5)c(N)c3cc2C1	–	51	–	–	–	–	–	–
C[C@@H]1NC(=O)OC1c1ccco1 (stereo partly specified)	–	76	–	·	–	–	–	–
O=C(O)C[C@H]1c2cc(F)ccc2S(=O)(=O)N1C1CCCC1	–	44	–	·	–	–	–	–
CC(C)C1N=C2c3ccccc3N=C(SCC(=O)NCCc3ccc(S(N)(=O)=O)cc3)N2C1=O (stereo unspecified)	–	–	–	–	–	–	·	·
c1ccc(-c2nnnn2-c2ccccc2)cc1	–	–	–	·	–	–	·	·
O=C(CC(Cc1ccccc1)C(=O)O)Nc1ccc(Cl)c(Cl)c1 (stereo unspecified)	–	99.0	–	·	–	–	–	–
COc1cccc(N=c2oc3c(C)ncc(CO)c3cc2C(=O)Nc2ccccc2OC)c1	·	·	·	–	·	·	·	·
Cc1c(/C=N\NC(=O)c2c[nH]c3ccccc23)cnn1C	–	99.0	–	–	–	–	–	–
N#CC1(NC(=O)CN2c3cccc4cccc(c34)S2(=O)=O)CCCCC1	–	–	–	·	–	–	·	·
O=c1[nH]n(-c2ccc(F)cc2)c2ncccc12	–	53	–	–	–	–	–	–
NC(=O)C[C@H](N)c1cn([C@@H](CC(N)=O)C(=O)N2CCNCC2)nn1	–	49	–	·	–	–	–	–
CCc1ccc(-c2nc(SCC(=O)N3CCOCC3)n[nH]2)cc1	–	–	–	–	–	–	·	·
CC1(C)CC(=O)C=C(c2cccc3c2sc2ccccc23)C1	–	–	–	·	–	–	·	·
COc1ccc(CN2C(=O)C(CC(=O)NCc3cccs3)CC(C(=O)N(C(C)C)C(C)C)=C2C)cc1 (stereo unspecified)	·	·	·	·	·	–	·	·
CCN(CCCNC(=O)Cn1ncc2c([nH]c3ccc(C)cc32)c1=O)c1ccccc1	–	48	–	·	–	?	–	–
Cn1cc(S(=O)(=O)N2CCOCC2)cc1C(=O)NCc1ccccc1Cl	–	–	–	·	–	–	–	–
CCC1Sc2ccc(S(=O)(=O)CCC(=O)Nc3c(Cl)cc(OC)cc3OC)cc2NC1=O (stereo unspecified)	–	–	–	·	–	–	·	·	GRK2 confirm 2=–;FAM quench CP2=–
O=C(CNC(=O)c1ccc(-c2ccccc2)cc1)OCc1c(F)cccc1Cl	–	–	–	–	–	–	·	·
CC(=O)Nc1ccc(-c2c(C)cc3oc(=O)cc(-c4ccccc4)c3c2C)cc1	·	–	·	·	·	–	·	·
O=C(O)c1ccc(Nc2nc3ccccc3nc2NS(=O)(=O)c2cccs2)cc1	–	94	–	·	–	–	–	–
Cc1ccc(S(=O)(=O)c2nc(S(C)(=O)=O)sc2N2CCC3(CC2)OCCO3)cc1	–	52	–	·	–	–	·	·	GRK2 confirm 2=–;FAM quench CP2=–
COc1ccc(C2C3C=CCC(c4cccc(-c5ccc(C)cc5)c4)C3C(=O)N2Cc2ccccc2)cc1Cl (stereo unspecified)	–	–	–	·	–	–	–	–
